The sample as a whole holds a higher share of hits than the screen did.
FXIa inh: blocks human coagulation factor XIa activity; hit rate 0.3% among 33,000; purified human FXIa, fluorogenic AMC substrate cleavage; inhibition, % at 10 µM;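 active = inhibition above 40% in the primary screen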;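 note: 0% = enzyme without compound and 100% = blank wells lacking enzyme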
FXIIa single: inhibitors of human coagulation factor XIIa. inhibition, % at 10 µM. P00748. purified human FXIIa, AMC substrate fluorescence, 2 h. AID 701. hit rate 0.2% among 33,000; in the data active = inhibition above about 30%;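 note: 0% = enzyme with vehicle only and 100% = no enzyme blank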
* = called active by the depositor.

SMILES	FXIa inh	FXIIa single
c1ccc2cc3cc4ccccc4cc3cc2c1	5	-1
CNCCCc1ccccc1	41*	3
COc1ccc(CCC(C)NCCc2ccccc2)cc1 (stereo not given)	-9	10

High-throughput results as filed in PubChem BioAssay.
